The values below come from PubChem BioAssay (NCATS).

Inconclusive results are not listed. Unmarked numbers belong to inactive results. Calls of active or inactive are those of the source. Calls follow the shape of the dose curve; as a rule, active = well fitted curve in the direction sought with a large enough effect; inconclusive = small, poorly fitted or top-dose-only effect, or another doubt; inactive = no such curve, though single readings can be large; an effect the other way counts as inactive or inconclusive. Square brackets hold non-standard residues; d marks the D form. Peptide text beside a SMILES is read from it.

Assay [1] concerns the target Cellular tumor antigen p53 (Homo sapiens) (UniProt P04637). As to the kind of experiment: Primary qHTS for small molecule compounds that upregulate eGFP-tagged delta133p53alpha (in N-terminal) cells. (AID 2060322). Also: nearly all actives have a fitted effect of over 75% in size. Also: potency is read from the fitted curve at half-maximal effect.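 As to activation: series mostly up to about 56 µM; 0% = DMSO vehicle and 100% = reference activator.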 Conditions: NCI-H358 eGFP-delta133p53alpha fluorescence, 24 h; activation: active compounds read high. The essentials: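 NCI-H358 cells pre-induced 24 h with 10 ng/ml doxycycline to express N-terminal eGFP-delta133p53alpha, then dosed 24 h at 37C without doxycycline; fixed, Hoechst-stained, GFP intensity by laser scanning cytometry, normalized to DMSO (0%) and 57.5 uM 5-azacytidine (100%).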

In assay [2] the target is Aldehyde dehydrogenase, mitochondrial (Homo sapiens) (UniProt P05091). As to the kind of experiment: qHTS for Inhibitors of the Aldehyde Dehydrogenase Family (ALDH2) Primary screen (AID 2061308).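 Also: plate controls were vehicle for no effect and reference inhibitor for full effect; nearly all actives have a fitted effect of over 55% in size.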 For orientation: In qHTS, concentration-response curves come from the screen itself.
For assay [3], the target named is Retinaldehyde dehydrogenase 3 (Homo sapiens) (UniProt P47895). As to the kind of experiment: qHTS for Inhibitors of the Aldehyde Dehydrogenase Family (ALDH1A3) Primary screen (AID 2061315).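 Also: plate controls were DMSO vehicle for no effect and reference inhibitor for full effect.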

Chain of Cellular tumor antigen p53 (Homo sapiens) (P04637 whole entry, looked up): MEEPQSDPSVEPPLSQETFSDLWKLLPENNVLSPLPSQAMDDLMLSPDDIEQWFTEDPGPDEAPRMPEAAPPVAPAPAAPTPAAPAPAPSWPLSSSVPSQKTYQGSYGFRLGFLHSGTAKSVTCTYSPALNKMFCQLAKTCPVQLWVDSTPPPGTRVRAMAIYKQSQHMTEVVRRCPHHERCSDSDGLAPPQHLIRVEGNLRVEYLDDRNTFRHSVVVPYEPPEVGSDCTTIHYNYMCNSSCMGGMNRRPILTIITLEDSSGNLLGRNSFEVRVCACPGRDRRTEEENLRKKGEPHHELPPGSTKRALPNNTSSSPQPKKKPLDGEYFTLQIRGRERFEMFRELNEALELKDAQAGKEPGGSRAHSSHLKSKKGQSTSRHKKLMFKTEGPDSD

Turning to `CC(C)c1ccc(CC(=O)N2CCC[C@@H](c3cccc(OC(C)(C)C(=O)O)c3)C2)cc1`, in assay [1], the activation was 7%. In addition, the Potency entry in assay [2] and in assay [3] was “inactive” throughout.
For `COc1ccc(/C=C/C(=O)O[C@@H]2[C@@H](O)[C@H](C)O[C@@H](O[C@H]3[C@@H]4C=CO[C@@H](O[C@H]5O[C@@H](CO)[C@H](O)[C@@H](O)[C@@H]5O)[C@@H]4[C@@]4(CO)O[C@@H]34)[C@@H]2OC(C)=O)cc1`, the activation in assay [1] is -12.5%. Moreover, the Potency entry in assay [2] and in assay [3] was “inactive” in each case.
Turning to `CC1CCC2(NC1)OC1CC3C4CC=C5CC(O[C@@H]6O[C@H](CO)[C@@H](O[C@@H]7O[C@@H](C)[C@H](O)[C@@H](O)[C@H]7O)[C@H](O)[C@H]6O[C@@H]6O[C@@H](C)[C@H](O)[C@@H](O)[C@H]6O)CCC5(C)C4CCC3(C)C1C2C` (some centres not stated), the activation in assay [1] is 16.8%. Further, the Potency result in assay [2] and in assay [3] was “inactive” each time.
Consider `OC[C@H]1O[C@@H](n2cnc3c(NCc4ccc(O)cc4)ncnc32)[C@H](O)[C@@H]1O`, for which the activation in assay [1] was 13.7%. The Potency entry in assay [2] and in assay [3] was “inactive” in each case.
As to `CC12CCC3c4ccc(O)cc4CCC3C1CCC2OC1OC(C(=O)O)C(O)C(O)C1O` (configuration not stated), in assay [1], the activation is -11.7%. The Potency entry in assay [2] and in assay [3] was “inactive” throughout.
Consider `CC1=CC(=O)C2C(C)(C)CCC[C@]2(C)[C@H]1CO` (some centres not stated), for which the activation in assay [1] is -3.82%. Further, the Potency entry in assay [2] and in assay [3] was “inactive” in each case.
As to `CC(C)C(C#N)O[C@@H]1O[C@H](CO[C@@H]2O[C@@H](C)[C@H](O)[C@@H](O)[C@H]2O)[C@@H](O)[C@H](O)[C@H]1O` (some centres not stated), the activation in assay [1] was -3.82%. For the same compound, the Potency entry in assay [2] and in assay [3] was “inactive” throughout.
Turning to `C=CCc1ccc(O[C@@H]2O[C@H](CO[C@@H]3O[C@@H](C)[C@H](O)[C@@H](O)[C@H]3O)[C@@H](O)[C@H](O)[C@H]2O)cc1`, the activation in assay [1] was 3.57%. The Potency result in assay [2] and in assay [3] was “inactive” throughout.
In the case of `C=C1CC[C@]2(C(=O)O[C@@H]3O[C@H](CO)[C@@H](O)[C@H](O)[C@H]3O)CC[C@]3(C)C(=CCC4[C@@]5(C)C[C@H](O)[C@@H](O[C@@H]6O[C@H](C(=O)O)[C@@H](O)[C@H](O)[C@H]6O)[C@](C)(C=O)C5CC[C@]43C)C2C1` (some centres not stated), the activation in assay [1] is -11.6%. Besides, the Potency entry in assay [2] and in assay [3] was “inactive” throughout.
On to `O=C(c1ccc(OC(F)F)c(C#Cc2ccccn2)c1)N1Cc2cccnc2C1`, for which the activation in assay [1] was 4.77%. The Potency entry in assay [2] and in assay [3] was “inactive” throughout.
Turning to `O=C(O)c1ccnc2cc(C(OCC3CCC(F)(F)CC3)c3ccccc3Cl)[nH]c12` (configuration not stated), the activation in assay [1] is 5.67%. The Potency result in assay [2] and in assay [3] was “inactive” in each case.
With `CC1=CCC2C(C)(C)CCCC2(C)C1CC12OC1C(O)C(CO)=CC2O` (configuration not stated), the activation in assay [1] is -16.8%. Also, the Potency result in assay [2] and in assay [3] was “inactive” throughout.
Turning to `CC(=O)O[C@H](C[C@@H](C)[C@H]1C(=O)[C@H](O)[C@@]2(C)[C@@H]3CCC4C(C)(C)[C@@H](O[C@@H]5OC[C@H](O)[C@H](O)[C@H]5O)CC[C@@]45C[C@@]35CC[C@]12C)[C@@H]1OC1(C)C` (some centres not stated), in assay [1], the activation is 8.04%. Further, the Potency result in assay [2] and in assay [3] was “inactive” each time.
In the case of `CC1OC(OC2C(OC3C(O[C@H]4CC[C@@]5(C)C(CC[C@]6(C)C5C(=O)C=C5C7CC(C)(C)CC(O)[C@]7(C)CC[C@]56C)C4(C)C)OC(C(=O)O)C(O)C3O)OCC(O)C2O)C(O)C(O)C1O` (some centres not stated), the activation in assay [1] was 2.29%. Further, the Potency result in assay [2] and in assay [3] was “inactive” each time.
Consider `CC(CCO)CCC1C2(C)CCCC(C)(C)C2CC[C@@]1(C)O` (some centres not stated), for which, in assay [1], the activation was 18.3%. The Potency entry in assay [2] and in assay [3] was “inactive” in each case.
For the compound `C=C(CCO)C(=O)OCC1OCC(OC(=O)C(=C)CCO[C@@H]2O[C@H](COC(=O)C(=C)CCO[C@@H]3O[C@H](CO)[C@@H](O)[C@H](O)[C@H]3O)[C@@H](O)[C@H](O)[C@H]2O)C(O)C1O` (some centres not stated), the activation in assay [1] was 11.5%. The Potency entry in assay [2] and in assay [3] was “inactive” each time.
Turning to `C=C(C(=O)O)C1CC2=C(C)C(=O)CC2C(C)CC1O` (configuration not stated), the Potency in assay [1] was 12 µM (active). The Potency result in assay [2] and in assay [3] was “inactive” throughout.
As for `COc1ccc([C@H]2Cc3cccc(O)c3C(=O)O2)cc1OC`, the activation in assay [1] was 6.87%. The Potency entry in assay [2] and in assay [3] was “inactive” each time.
On to `CS(=O)(=O)N(CC(=O)NCC1CC1)c1cc(C(F)(F)F)ccc1Cl`, for which the activation in assay [1] is -13%. Also, the Potency result in assay [2] and in assay [3] was “inactive” in each case.
Consider `CC(=O)N[C@H](Cc1ccc(O)cc1)C(=O)N[C@H](CCCN=C(N)N)C(=O)N[C@H](Cc1ccccc1)C(N)=O` (Ac-[dY]-[dR]-[dF]-NH2), for which, in assay [1], the activation is -15.7%. Also, the Potency result in assay [2] and in assay [3] was “inactive” throughout.
Consider `CC(O)C1NC(=O)C2CCCN2C1=O` (configuration not stated), for which the activation in assay [1] was -25.2%. In addition, the Potency entry in assay [2] and in assay [3] was “inactive” throughout.
`C=C1[C@@H]2CC[C@@H]3[C@@](CCC4C(C(=O)O)(C(=O)O)C[C@@H](O[C@@H]5O[C@H](CO)[C@@H](O)[C@H](O)[C@H]5OC(=O)CC(C)C)C[C@]43C)(C2)[C@H]1O` (some centres not stated): the activation in assay [1] is -16%. Besides, the Potency result in assay [2] and in assay [3] was “inactive” in each case.
On to `CC1CCC2(C(=O)OC3OC(CO)C(O)C(O)C3O)CCC3(C)C(=CCC4C5(C)CC(O)C(O)C(C)(C(=O)O)C5CCC43C)C2C1(C)O` (configuration not stated), for which the activation in assay [1] is -18.3%. In addition, the Potency entry in assay [2] and in assay [3] was “inactive” each time.
For `O=C(O)c1ccc(OC2OC(CO)C(O)C(O)C2O)cc1` (configuration not stated), the activation in assay [1] is -11.6%. Further, the Potency result in assay [2] and in assay [3] was “inactive” in each case.
